PubChem BioAssay AID1839 (Johns Hopkins Ion Channel Center, 2009)
About 220 (9.2%) of roughly 2,400 compounds were called active. This is one part of a sample in which actives are shown more often than they occur. Values without a mark were called inactive.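 Rule for the calls: active = signal change above the mean of dofetilide-free buffer controls plus 3 SD, so a positive margin; inactive = the rest.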

Assay: nonspecific flux effects in parental CHO-K1, confirmation, counter-screen for hERG block protection project, cell-based, CHO-K1 parental line, FluxOR thallium flux (AID 1839);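 note: compounds applied alone with no dofetilide to cells lacking hERG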
Conditions: CHO-K1 parental cells, FluxOR thallium flux fluorescence; at 10 µM

Structure (SMILES) | signal change vs control minus 3*SD hit threshold (margin above threshold, higher = more increase)
O=C(O)c1cc(NN=C2c3ccccc3-c3ccccc32)ccc1Cl | 3.2% (active)
COc1ccccc1C(=O)Nc1ccnn1C1CCN(C(=O)c2ccoc2C)CC1 | -41.5%
CCc1ccc(C(=O)CSc2nc3ccccc3c(=O)[nH]2)cc1 | -26.7%
c1ccc(-c2n[nH]c(-c3ccccn3)n2)cc1 | -23.5%
CCOC(=O)c1cccc(C(=O)Nc2nc3ccc(OC)cc3s2)n1 | -31.4%
O=C(O)c1cc(N/N=C/c2ccc(-c3ccccc3)cc2)ccc1Cl | -29.5%
CSc1nc2c(c(=O)[nH]1)C(c1ccc(F)cc1)CC(=O)N2 (stereo not drawn) | -36%
COC(=O)c1c(NC(=O)CN2CCOCC2)sc2c1CCC(C)C2 (stereo not drawn) | -31.2%
Cc1ccnc(N2CCC(C(=O)Nc3ccc(Oc4ccccc4)cc3)CC2)n1 | -28.4%
CCCc1cc(C(=O)NNC(=S)Nc2cccc(C)c2)cs1 | -32.4%
COc1ccc(NC(=O)C(=O)NNC(=O)COc2ccc(Cl)cc2)c(OC)c1 | -0.4%
CC1Cc2ccccc2N1C(=S)NC(=O)c1cccc(Br)c1 (stereo not drawn) | 48.8% (active)
C=CCn1c(=S)[nH]c2sc3c(c2c1=O)CCC3 | -7.2%
Oc1c(Br)cc(Br)cc1C=Nc1ccc2[nH]ncc2c1 | 11% (active)
CCc1ccc(OCC(=O)Nc2ncn[nH]2)cc1 | -35.2%
COc1ccc(C(=O)CC(=O)C(=O)Nc2ccc(C)c(C)c2)cc1 | -27.5%
COc1ccc(S(=O)(=O)N2CCN(C(=O)CNC(=O)c3ccc4c(c3)OCO4)CC2)cc1 | -26.4%
Cc1c(-c2ccccc2)sc2nc[nH]c(=S)c12 | 6.1% (active)
Fc1cccc2sc(Nc3nc4c(F)cccc4s3)nc12 | -6.3%
COc1ccc(NC(=O)c2cn(-c3ccccc3)nc2-c2ccncc2)cc1 | -28.9%
Cc1ccc(C(=O)n2c(-c3ccccc3)cnc2SCC(=O)Nc2ccc(C)cc2C)cc1 | -8.7%
COc1ccc(NC(=O)c2ccc(COCC(F)(F)C(F)F)cc2)cc1 | -40.3%
S=c1[nH]c(-c2ccccc2)cn1/N=C/c1cccc2ccccc12 | -17.6%
Cc1[nH]n(-c2ccc(Cl)cc2)c(=O)c1/C=N/c1nnc(-c2ccccc2)s1 | 78.7% (active)

Structure (SMILES) | signal change vs control minus 3*SD hit threshold (margin above threshold, higher = more increase)
Oc1ccc(Cl)cc1C1=NNC(c2cccs2)C1 (stereo not drawn) | -19.1%
CCCn1c(CC)nc([N+](=O)[O-])c1S(=O)(=O)c1ccccc1 | -15.2%
O=C(NC(=S)Nc1ccc(C(F)(F)F)cc1)c1csnn1 | 48.4% (active)
Cc1ccc(C)c2sc(NC(=O)c3nc4ccccc4s3)nc12 | -20.2%
O=C(NC(=S)Nc1cccc(C(F)(F)F)c1)c1csnn1 | 52.4% (active)
Cc1ccc(NC(=S)NC(=O)c2ccc(Br)o2)c(C)c1 | -19.5%
CCOc1ccc(C(=O)NC(=S)N(Cc2ccccc2)Cc2ccccc2)cc1 | -15.4%
C/C(=N\NC(=O)c1cc2ccccc2cc1O)c1ccccn1 | -32.4%
CCCCOC(=O)Cn1c2ccc(OC)cc2c2nc3ccccc3nc21 | -28.3%
CC1=CCC[C@@H]2[C@@](C)(CC/C(C)=C/C(=O)O)[C@H](C)CC[C@@]12C | 7.9% (active)
N#Cc1c(-c2ccco2)c2c([nH]c1=S)CCCC2 | -29.5%
C=CCN(CC=C)C(=S)NC(=O)c1ccc(OC)c(Br)c1 | 4.6% (active)
CC1=NN(C(=O)c2ccccc2Br)C(O)(c2ccc(Cl)cc2)C1 (stereo not drawn) | -36.1%
CCCn1nnnc1SCC(=O)Nc1nnc(CC)s1 | -22.9%
Cc1cc(C)c(S(=O)(=O)NCc2ccccn2)c(C)c1 | -22.6%
O=C(NC(=S)Nc1nc2ccccc2s1)c1cccs1 | -8.5%
O=C(NC(=S)Nc1ccccc1)c1cccs1 | -16.6%
CNC(=S)N/N=C/c1cc(Br)cc(Br)c1O | -14.8%
Cc1cc(Cl)ccc1OC(C)C(=O)NCCc1ccc2c(c1)OCCO2 (stereo not drawn) | -37.2%
CCCCNC(=O)c1onc(CSc2nc3ccccc3[nH]2)c1C(=O)NCCCC | -27.7%
N#Cc1cccc(NC(=O)c2nc(-c3ccccc3)n(-c3ccccc3)n2)c1 | -41.8%
Cc1ccc(C(C)NC(=S)NC2CCCCC2)cc1C (stereo not drawn) | 1% (active)
COc1cccc2sc(Nc3nc(-c4ccccn4)cs3)nc12 | -29.4%
COc1cc(/C=C/C(=O)N[C@@H](Cc2c[nH]c3ccccc23)C(=O)O)ccc1O | -19.7%
